aSyn UTR act: Activators working through SNCA 5'UTR binding (MLPCN) | alpha-synuclein 5'UTR reporter, activators screen | activity score, % (tested at 7.5 µM), hits read low | hit rate 7.1% among 300,000 | AID 1814; in the data active means activity score below about -60%
* hit, by the source's call. The list is a sample of the results.

SMILES | aSyn UTR act
COc1ccc(N=Cc2sc(O)c3ccccc23)cc1 | -274.0*
Cc1csc(NC(=O)c2ccc(S(=O)(=O)N3CCCC3)cc2)n1 | -62.3*
CC(=O)CCC(=O)NCCc1ccccc1F | -63.5*
Cc1ccc(CC(=O)Nc2cccc(C)n2)cc1 | -171.9*
CC1CCN(c2nc3ccc(C(=O)O)cc3s2)CC1 | 106.0
Cc1ccc(Nc2ncnc3sc(C)c(C)c23)cc1 | -182.1*
COc1ccc(-c2nnc(SCC(C)C)o2)cc1 | -101.9*
Cc1ccc(C2=NNC(C(O)C(O)C(O)CO)S2)cc1 (centres undefined) | -66.5*
Oc1ccc(-c2cccc(-c3ccc(O)cc3)n2)cc1 | -67.9*
O=c1[nH]c2ccccc2cc1-c1nnn(-c2ccc(F)cc2)n1 | -102.8*
N#CCC(=O)Nc1ccc(C(=O)OCC(=O)c2ccc3c(c2)OCCO3)cc1 | -111.7*
CCOc1ccccc1N1CCN(C(=O)c2cn(CC3CCCCC3)nn2)CC1 | -83.8*
CS(=O)(=O)c1nc(-c2ccccc2)cc(C(F)(F)F)n1 | -111.2*
O=C(NC(=S)Nc1ccc2c(c1)OCO2)c1ccccc1 | -199.1*
Cc1ccc(/C=N/n2cnc3sc(-c4ccccc4)cc3c2=O)o1 | -109.5*
O=C(NCCSc1ccccc1)c1ccccc1 | -190.6*
Cn1nnc(NC(=O)c2ccc3ccccc3c2)n1 | -62.8*
C/C(=N\Nc1nc(C)cc(-c2ccccc2)n1)c1cccc(N)c1 | -64.4*
O=C(N/N=C/c1ccc[nH]1)c1ccc2c(c1)OCO2 | -92.9*
O=C(Cc1cccs1)Nc1nc2ccccc2s1 | -82.2*
CCC(=O)Oc1ccc(C(=O)Nc2ccc([N+](=O)[O-])cc2)cc1 | -169.7*
Cc1cccc(Nc2nc(-c3ccc(F)c(C)c3)cs2)n1 | -248.7*
C/C(=N\Nc1ccc(F)cc1F)c1ccc(N2CCOCC2)cc1 | -95.7*
Cc1oc2ccc(O)cc2c1C(=O)c1ccc(Br)cc1 | -61.6*
CC1CC(C)CN(S(=O)(=O)c2ccc(C(=O)Nc3nnc(-c4cccs4)o3)cc2)C1 (centres undefined) | 60.3
SMILES | aSyn UTR act
NC(=S)Cc1nc(-c2ccc(Cl)cc2)cs1 | -103.9*
COc1ccc(Cc2nc(-c3ccccc3)no2)cc1 | -175.7*
CNC(=O)c1sc2nc(-c3ccc(OC)cc3)cn2c1C | -138.5*
CCCCCCCn1c(NC(=O)CC)nc2ccccc21 | 68.1
Cc1ccc(NC(=O)N2CCCCCC2)cc1 | -74.2*
N#C/C(=C\c1ccc([N+](=O)[O-])cc1)C(=O)Nc1ccccc1O | -111.9*
C/C(=N\NC(=O)c1ccc(CN2CCOCC2)cc1)c1ccc(NC(=O)c2ccccc2)cc1 | -76.5*
COCCCNC(=O)Nc1ccc(Br)cc1Cl | -72.2*
O=C(O)c1ccc(Nc2nc(-c3cccnc3)cs2)cc1 | -87.7*
CC1CCCN(C(=O)COc2ccc3c(c2)OCO3)C1 (centres undefined) | -69.2*
CC(C)C(C(=O)Nc1nccs1)c1ccc(Cl)cc1 (centres undefined) | 58.4
O=C(CSc1ccc(Cl)cc1)Nc1cc(-c2nc3ncccc3o2)ccc1Cl | -73.7*
COc1ccc(NC2=C(Cl)C(=O)N(CCc3ccccc3)C2=O)c(OC)c1 | -177.3*
Cc1sc2ncnc(N=Nc3c(O)[nH]c4ccccc34)c2c1C | -140.9*
c1ccc2cc(OCc3nc4ccccc4[nH]3)ccc2c1 | -166.5*
Cc1ccc(-c2cn(-c3ccccc3F)c(=S)[nH]2)cc1 | -124.0*
COc1ccc(-c2csc(Nc3cccnc3)n2)cc1 | -180.5*
COC(=O)c1sc(NC(=O)Cc2cccs2)nc1C | -69.1*
CC1Cc2cc(/C(O)=C3/C(=O)C(=O)N(Cc4ccco4)C3c3cccs3)ccc2O1 (centres undefined) | -82.3*
COc1ccc(N/C(C)=C/C(=O)c2ccccc2)cc1 | -150.9*
Cc1ccc(C)c(S(=O)(=O)NC(C)C(=O)Nc2ccc(-c3nc4ccccc4s3)cc2)c1 (centres undefined) | -108.1*
CC(C)(C)c1ccc(C(=O)Nc2cccc([N+](=O)[O-])c2)cc1 | -193.2*
O=C(NC(=S)Nc1ccc(N2CCOCC2)cc1)c1ccco1 | -108.2*
Cc1cc(N2CCN(C)CC2)nc2ccc(NC(=S)N3CCCCC3)cc12 | -84.7*
O=C(COc1ccc(Br)cc1Cl)NC1CCCCC1 | -161.5*
SMILES | aSyn UTR act
CC1(C)Oc2cc3oc(-c4cc(O)cc(O)c4)cc3cc2CC1O (centres undefined) | 97.0
CCC(=O)Nc1ccc2oc(-c3cccnc3)nc2c1 | -100.8*
COc1ccc2c(c1)C(=NN)c1cc(OC)ccc1-2 | -65.1*
CC1CCN(C(=O)c2cc3ccccc3c(=O)o2)CC1 | -77.7*
COc1cc(OC)c(NC(=O)c2cccc(F)c2)cc1Cl | -63.9*
CC(C)c1ccc(/C=N/Nc2ccc(C(=O)O)cc2)cc1 | 85.0
CCCOc1ccc(/C(O)=C2/C(=O)C(=O)N(CCCn3ccnc3)C2c2ccco2)cc1 (centres undefined) | -68.4*
Clc1ccc(Cl)c(OCc2cc(-c3ccccc3Cl)on2)c1 | -154.8*
COc1ccc(CCNCC(O)Cn2c3ccccc3c3ccccc32)cc1OC (centres undefined) | 119.7

Assay outcomes as filed in PubChem BioAssay.
